Measured values taken from article PMC11006913.
Residue numbers refer to the chain shown, from its start.

What was measured:
Assay in all cases: PBM; 200 nM protein, PBS
Details in all cases: dsDNA, one strand shown
VENTX [1] = biological target: T1, VENTX (Homo sapiens, UniProt O95231 78-163, R121Q)
T1 sequence: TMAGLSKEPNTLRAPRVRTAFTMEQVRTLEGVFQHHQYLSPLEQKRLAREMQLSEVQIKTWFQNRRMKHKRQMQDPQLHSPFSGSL

HOXC9 [2] = biological target: HOXC9 (Homo sapiens, UniProt P31274 178-260, K195R)
VENTX [3] = biological target: T2, VENTX (Homo sapiens, UniProt O95231 78-163)
T2 sequence: T1 sequence with Q44R

VENTX [4] = biological target: T3, VENTX (Homo sapiens, UniProt O95231 78-163, Y115F)
T3 sequence: T1 sequence with Y38F, Q44R

HOXC9 [5] = biological target: HOXC9 (Homo sapiens, UniProt P31274 178-260)
Sequence of HOXC9 (Homo sapiens, UniProt P31274 178-260) (P31274 178-260): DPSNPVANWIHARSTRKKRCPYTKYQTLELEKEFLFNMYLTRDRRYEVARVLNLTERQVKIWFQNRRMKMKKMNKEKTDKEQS

ALX1 [6] = biological target: ALX1 (Homo sapiens, UniProt Q15699 118-204, L144V)
Sequence of ALX1 (Homo sapiens, UniProt Q15699 118-204, L144V) (Q15699 118-204 L144V): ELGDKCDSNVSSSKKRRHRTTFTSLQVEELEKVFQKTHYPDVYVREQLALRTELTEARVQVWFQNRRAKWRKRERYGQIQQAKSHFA

HOXC9 [7] = biological target: HOXC9 (Homo sapiens, UniProt P31274 178-260, R193K)
Sequence of HOXC9 (Homo sapiens, UniProt P31274 178-260, R193K) (P31274 178-260 R193K): as the sequence (P31274 178-260) above, with R16K counted along it

ALX1 [8] = biological target: ALX1 (Homo sapiens, UniProt Q15699 118-204, L144R)
Sequence of ALX1 (Homo sapiens, UniProt Q15699 118-204, L144R) (Q15699 118-204 L144R): as the sequence (Q15699 118-204 L144V) above, with V27R counted along it

HOXC9 [9] = biological target: HOXC9 (Homo sapiens, UniProt P31274 178-260, R222W)
Sequence of HOXC9 (Homo sapiens, UniProt P31274 178-260, R222W) (P31274 178-260 R222W): as the sequence (P31274 178-260) above, with R45W counted along it

ALX1 [10] = biological target: ALX1 (Homo sapiens, UniProt Q15699 118-204)
Sequence of ALX1 (Homo sapiens, UniProt Q15699 118-204) (Q15699 118-204): as the sequence (Q15699 118-204 L144V) above, with V27L counted along it

HOXB9 [11] = biological target: HOXB9 (Homo sapiens, UniProt P17482 171-250, T197M)
Sequence of HOXB9 (Homo sapiens, UniProt P17482 171-250, T197M) (P17482 171-250 T197M): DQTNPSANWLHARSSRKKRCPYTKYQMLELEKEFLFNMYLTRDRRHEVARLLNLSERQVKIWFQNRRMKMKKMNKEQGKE

HOXB9 [12] = biological target: HOXB9 (Homo sapiens, UniProt P17482 171-250)
Sequence of HOXB9 (Homo sapiens, UniProt P17482 171-250) (P17482 171-250): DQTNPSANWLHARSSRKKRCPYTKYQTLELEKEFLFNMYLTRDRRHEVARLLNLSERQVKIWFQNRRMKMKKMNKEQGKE

HOXD13 [13] = biological target: HOXD13 (Homo sapiens, UniProt P35453 263-343, T313R)
Sequence of HOXD13 (Homo sapiens, UniProt P35453 263-343, T313R) (P35453 263-343 T313R): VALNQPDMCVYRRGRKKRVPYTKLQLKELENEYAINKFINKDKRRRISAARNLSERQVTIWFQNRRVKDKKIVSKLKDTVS

HOXD13 [14] = biological target: HOXD13 (Homo sapiens, UniProt P35453 263-343)
Sequence of HOXD13 (Homo sapiens, UniProt P35453 263-343) (P35453 263-343): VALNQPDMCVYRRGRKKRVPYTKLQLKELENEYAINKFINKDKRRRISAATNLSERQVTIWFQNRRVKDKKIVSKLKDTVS

HOXD13 [15] = biological target: HOXD13 (Homo sapiens, UniProt P35453 263-343, T313A)
Sequence of HOXD13 (Homo sapiens, UniProt P35453 263-343, T313A) (P35453 263-343 T313A): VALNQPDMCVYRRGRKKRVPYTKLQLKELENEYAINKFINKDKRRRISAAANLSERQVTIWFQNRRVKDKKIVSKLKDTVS

HOXB9 [16] = biological target: HOXB9 (Homo sapiens, UniProt P17482 171-250, R186Q)
Sequence of HOXB9 (Homo sapiens, UniProt P17482 171-250, R186Q) (P17482 171-250 R186Q): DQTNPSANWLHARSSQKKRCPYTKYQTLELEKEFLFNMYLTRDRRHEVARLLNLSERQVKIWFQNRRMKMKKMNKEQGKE

HOXA7 [17] = biological target: HOXA7 (Homo sapiens, UniProt P31268 116-202)
Sequence of HOXA7 (Homo sapiens, UniProt P31268 116-202) (P31268 116-202): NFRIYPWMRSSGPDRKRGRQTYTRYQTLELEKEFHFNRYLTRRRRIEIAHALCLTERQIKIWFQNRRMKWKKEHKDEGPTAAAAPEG

HOXC10 [18] = biological target: HOXC10 (Homo sapiens, UniProt Q9NYD6 254-340)
Sequence of HOXC10 (Homo sapiens, UniProt Q9NYD6 254-340) (Q9NYD6 254-340): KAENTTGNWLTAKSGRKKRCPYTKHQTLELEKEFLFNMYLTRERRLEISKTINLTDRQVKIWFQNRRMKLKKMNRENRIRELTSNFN

HOXB6 [19] = biological target: HOXB6 (Homo sapiens, UniProt P17509 132-218, K202E)
Sequence of HOXB6 (Homo sapiens, UniProt P17509 132-218, K202E) (P17509 132-218 K202E): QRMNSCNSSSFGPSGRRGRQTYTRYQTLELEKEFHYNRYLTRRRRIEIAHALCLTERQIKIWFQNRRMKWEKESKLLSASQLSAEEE

HOXC10 [20] = biological target: HOXC10 (Homo sapiens, UniProt Q9NYD6 254-340, K271E)
Sequence of HOXC10 (Homo sapiens, UniProt Q9NYD6 254-340, K271E) (Q9NYD6 254-340 K271E): as the sequence (Q9NYD6 254-340) above, with K18E counted along it

HOXA7 [21] = biological target: HOXA7 (Homo sapiens, UniProt P31268 116-202, W177C)
Sequence of HOXA7 (Homo sapiens, UniProt P31268 116-202, W177C) (P31268 116-202 W177C): as the sequence (P31268 116-202) above, with W62C counted along it

HOXB6 [22] = biological target: HOXB6 (Homo sapiens, UniProt P17509 132-218)
Sequence of HOXB6 (Homo sapiens, UniProt P17509 132-218) (P17509 132-218): as the sequence (P17509 132-218 K202E) above, with E71K counted along it

Sequence of HOXC9 (Homo sapiens, UniProt P31274 178-260, K195R) (P31274 178-260 K195R): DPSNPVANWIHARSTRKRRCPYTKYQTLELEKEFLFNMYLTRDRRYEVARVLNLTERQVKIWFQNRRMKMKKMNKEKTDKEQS

In the case of CCCCCTGA, the binding signal (VENTX [1]) is reported as 7.9 upbm affinity estimate (log intensity, higher = more binding, comparable within an allelic series), the binding signal (HOXC9 [2]) is reported as 9.31 upbm affinity estimate (log intensity, higher = more binding, comparable within an allelic series) and the binding signal (VENTX [3]) is reported as 7.95 upbm affinity estimate (log intensity, higher = more binding, comparable within an allelic series). The binding signal (VENTX [4]) was 7.94 upbm affinity estimate (log intensity, higher = more binding, comparable within an allelic series), the binding signal (HOXC9 [5]) was 9.4 upbm affinity estimate (log intensity, higher = more binding, comparable within an allelic series) and the binding signal (ALX1 [6]) was 6.45 upbm affinity estimate (log intensity, higher = more binding, comparable within an allelic series). The binding signal (HOXC9 [7]) was 9.32 upbm affinity estimate (log intensity, higher = more binding, comparable within an allelic series), the binding signal (ALX1 [8]) was 6.47 upbm affinity estimate (log intensity, higher = more binding, comparable within an allelic series) and the binding signal (HOXC9 [9]) was 9.33 upbm affinity estimate (log intensity, higher = more binding, comparable within an allelic series). For the same sequence, the binding signal (ALX1 [10]) was 6.49 upbm affinity estimate (log intensity, higher = more binding, comparable within an allelic series).
With CGATTACC the binding signal (VENTX [1]) was 10.2 upbm affinity estimate (log intensity, higher = more binding, comparable within an allelic series).
For CGATTAAA, the binding signal (VENTX [1]) was 10.7 upbm affinity estimate (log intensity, higher = more binding, comparable within an allelic series).
For AGAGGGGC, the binding signal (VENTX [1]) was 8.19 upbm affinity estimate (log intensity, higher = more binding, comparable within an allelic series), the binding signal (HOXB9 [11]) was 8.56 upbm affinity estimate (log intensity, higher = more binding, comparable within an allelic series) and the binding signal (VENTX [3]) was 8.3 upbm affinity estimate (log intensity, higher = more binding, comparable within an allelic series). The binding signal (VENTX [4]) was 8.07 upbm affinity estimate (log intensity, higher = more binding, comparable within an allelic series), the binding signal (HOXB9 [12]) was 8.46 upbm affinity estimate (log intensity, higher = more binding, comparable within an allelic series) and the binding signal (HOXD13 [13]) was 9.48 upbm affinity estimate (log intensity, higher = more binding, comparable within an allelic series). The binding signal (HOXD13 [14]) was 9.71 upbm affinity estimate (log intensity, higher = more binding, comparable within an allelic series), the binding signal (HOXD13 [15]) was 9.59 upbm affinity estimate (log intensity, higher = more binding, comparable within an allelic series) and the binding signal (HOXB9 [16]) was 8.41 upbm affinity estimate (log intensity, higher = more binding, comparable within an allelic series).
In the case of CTCCCGAG, the binding signal (VENTX [1]) is reported as 8.03 upbm affinity estimate (log intensity, higher = more binding, comparable within an allelic series), the binding signal (HOXB9 [11]) is reported as 8.41 upbm affinity estimate (log intensity, higher = more binding, comparable within an allelic series) and the binding signal (VENTX [3]) is reported as 8.1 upbm affinity estimate (log intensity, higher = more binding, comparable within an allelic series). For the same sequence, the binding signal (VENTX [4]) was 8.07 upbm affinity estimate (log intensity, higher = more binding, comparable within an allelic series), the binding signal (HOXB9 [12]) was 8.42 upbm affinity estimate (log intensity, higher = more binding, comparable within an allelic series) and the binding signal (HOXB9 [16]) was 8.44 upbm affinity estimate (log intensity, higher = more binding, comparable within an allelic series).
For GCCATTAA, the binding signal (VENTX [1]) was 11.8 upbm affinity estimate (log intensity, higher = more binding, comparable within an allelic series), the binding signal (HOXB9 [11]) was 10.1 upbm affinity estimate (log intensity, higher = more binding, comparable within an allelic series) and the binding signal (HOXC9 [2]) was 12.9 upbm affinity estimate (log intensity, higher = more binding, comparable within an allelic series). The binding signal (VENTX [3]) was 12.3 upbm affinity estimate (log intensity, higher = more binding, comparable within an allelic series), the binding signal (HOXA7 [17]) was 11.9 upbm affinity estimate (log intensity, higher = more binding, comparable within an allelic series) and the binding signal (HOXC10 [18]) was 12.3 upbm affinity estimate (log intensity, higher = more binding, comparable within an allelic series). The binding signal (VENTX [4]) was 11.6 upbm affinity estimate (log intensity, higher = more binding, comparable within an allelic series), the binding signal (HOXB6 [19]) was 10 upbm affinity estimate (log intensity, higher = more binding, comparable within an allelic series) and the binding signal (HOXB9 [12]) was 12.2 upbm affinity estimate (log intensity, higher = more binding, comparable within an allelic series). For the same sequence, the binding signal (HOXC9 [5]) was 13 upbm affinity estimate (log intensity, higher = more binding, comparable within an allelic series), the binding signal (HOXC9 [7]) was 12.8 upbm affinity estimate (log intensity, higher = more binding, comparable within an allelic series) and the binding signal (HOXC10 [20]) was 12.2 upbm affinity estimate (log intensity, higher = more binding, comparable within an allelic series). The binding signal (HOXB9 [16]) was 12 upbm affinity estimate (log intensity, higher = more binding, comparable within an allelic series), the binding signal (HOXC9 [9]) was 10.9 upbm affinity estimate (log intensity, higher = more binding, comparable within an allelic series) and the binding signal (HOXA7 [21]) was 8.78 upbm affinity estimate (log intensity, higher = more binding, comparable within an allelic series). For the same sequence, the binding signal (HOXB6 [22]) was 12.2 upbm affinity estimate (log intensity, higher = more binding, comparable within an allelic series).
